The list is not random: actives were taken first. Their share in the collection is about 3.4%.
SIRT5 block: SIRT5 desuccinylase inhibitors, primary screen, biochemical, fluorescence imaging, single point, set 5 | NAD-dependent protein deacylase sirtuin-5, mitochondrial (Homo sapiens), Q9NXA8 | Purified SirT5, succinyl-peptide AMC, trypsin-coupled fluorescence | inhibition, % at 15 µM | actives 1.1% (n = 330,000) | AID 652115, 2013; in the data active means inhibition above about 15%; inconclusive means no clear call, values can overlap the other calls
Target sequence (Q9NXA8 whole entry, looked up): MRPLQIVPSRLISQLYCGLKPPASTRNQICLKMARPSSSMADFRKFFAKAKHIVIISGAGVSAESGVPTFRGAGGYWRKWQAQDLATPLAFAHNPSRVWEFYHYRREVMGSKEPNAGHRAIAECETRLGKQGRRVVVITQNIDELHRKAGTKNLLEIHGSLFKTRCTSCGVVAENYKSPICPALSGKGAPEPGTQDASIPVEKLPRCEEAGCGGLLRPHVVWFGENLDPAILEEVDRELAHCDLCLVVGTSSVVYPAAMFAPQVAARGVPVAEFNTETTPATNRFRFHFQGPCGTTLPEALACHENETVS
PAX8 reporter: inhibitors of PAX8-driven TPO luciferase reporter, primary screen, RMG-I cells, single concentration. AID 652154, 2013. inhibition, % at 12.6 µM. actives 1.2% (n = 360,000). SteadyGlo, 24 h;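 active means mean replicate inhibition at least 60% with every replicate also reaching 60%; inconclusive means only one of the two criteria is met; inactive means mean below 60% and not all replicates reaching 60%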;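 further: luciferase light reporting Pax8 driven TPO promoter activity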
PGC1a acetyl inh: inhibitors of PGC1a acetylation signal, primary screen, cell-based, U2OS, AlphaScreen, inhibitor mode; AlphaScreen anti-acetyl-lysine; with virally co-expressed GCN5 acetyltransferase; inhibition, % at 15.6 µM; actives 0.17% (n = 350,000);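 active means every replicate shows inhibition of at least 40%; inconclusive means mean inhibition at least 40% but some replicate below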
LGR2 inh: inhibitors of bursicon-induced LGR2 CRE-luciferase signal, primary screen, cell-based, HEK293, CRE-luciferase reporter, bursicon stimulation; Drosophila bursicon receptor LGR2 (rickets); bursicon-stimulated, 4 h; inhibition, % at 9.99 µM; actives 0.35% (n = 380,000); AID 720647, 2013;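 active means drop in luminescence signal, shown as inhibition above about 50% in the replicate tests, limit read from the data, passing the limit was not always enough; inconclusive means probably only some replicates passing the limit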;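 further: agonist challenge used bursicon conditioned medium at about half maximal strength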
EWS-Fli block: EWS/Fli-driven NR0B1 reporter inhibitors, primary screen, A673 cells, NR0B1 luciferase, luminescence, MLPCN library; viability-normalised; inhibition, % at 12.6 µM; actives 0.67% (n = 350,000); AID 651661, 2012;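 active means mean inhibition of at least 50% after viability correction, with every replicate also passing that limit; inconclusive means mean reaches 50% but only one of two replicates passes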;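 further: firefly luciferase signal divided by Alamar Blue viability fluorescence both relative to DMSO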
Ecoli rRNA inh: reduced GFP signal of wild-type E. coli, primary screen, bacterial rRNA inhibitor project, GFP/RFP fluorescence, OD600, single point | actives 1.6% (n = 350,000) | GFP signal change (wild-type ribosome), % (concentration not given with the values) | E. coli WT GFP vs humanized-ribosome RFP mutants, 24 h; stronger effect = lower value; DMSO median 0, no signal -100;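 active means significant combined selectivity score with lowered wild-type GFP, culture density cut under 30%, mutant RFP and density less affected; inactive means any of these conditions unmet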
Hits are given with their value; n = inactive; u = inconclusive; x = no result shown; ! = not confirmed by another sample.

SMILES | SIRT5 block | PAX8 reporter | PGC1a acetyl inh | LGR2 inh | EWS-Fli block | Ecoli rRNA inh
Cc1ccc2c(c1)COc1c3ccc(C(=O)O)cc3nn1-2 | x | 65 | x | u | n | n
COc1cccc(NC(=O)N2C[C@H](O)COC[C@@H]3O[C@@H](CC(=O)NCc4ccccc4F)CC[C@H]32)c1 | x | x | n | n | x | n
O=C(C[C@H]1C[C@@H]2c3cc(NC(=O)Nc4ccccc4F)ccc3O[C@@H]2[C@@H](CO)O1)NC1CCCC1 | n | n | n | n | n | n
CCCCNC(=O)c1cc2c(C)cc(C)cc2[nH]1 | n | n | x | n | n | -22
Cc1cc(N2C(=O)C(O)=C(C(=O)c3ccco3)C2c2cccc(Cl)c2)no1 (stereo not given) | n | n | x | n | x | -31.9
C[C@H](CO)N1C[C@H](C)[C@H](CN(C)Cc2ccccc2)Oc2ncc(-c3cccnc3)cc2C1=O | x | x | n | n | n | n
O=C(N[C@H]1CC[C@H](CCNS(=O)(=O)c2ccccc2Cl)O[C@@H]1CO)c1ccccc1 | 18.5 | n | n | n | n | n
O=C(N1CCN(Cc2ccc3c(c2)OCO3)CC1)C(Cl)(Cl)Cl | n | n | n | n | n | -19
O=C(NCCc1c[nH]c2ccccc12)OCCCCOC(=O)NCCc1c[nH]c2ccccc12 | n | n | n | 83.9 | n | n
O=C(O)c1ccc(S(=O)(=O)Nc2ccc(O)c(Sc3nc4ccccc4s3)c2)cc1 | n | n | n | n | n | -23
CC(=O)c1cnc(SCc2ccc(Cl)cc2)nc1C | n | n | n | n | n | -28
COc1ccc2c3c(n(C)c2c1)[C@@H](CO)N(C(C)=O)CC31CN(C(=O)NC(C)C)C1 | x | x | x | x | x | n
CO[C@@H]1CN(C)C(=O)c2ccc(NC(=O)C3CC3)cc2OC[C@H](C)N(Cc2cncnc2)C[C@@H]1C | x | x | n | n | n | n
Cc1noc(C)c1NC(=O)N(C)C[C@H]1OCCCC[C@@H](C)Oc2ccc(NC(=O)Nc3ccc4c(c3)OCO4)cc2C(=O)N([C@@H](C)CO)C[C@H]1C | n | n | n | n | n | n
CCCN1C[C@H](C)[C@H](OC)CN(C)C(=O)c2ccc(NC(=O)c3cccc(OC)c3)cc2OC[C@@H]1C | n | x | n | n | n | n
COc1ccc(NC(=O)Nc2cccc3c2O[C@H](CN(C)S(=O)(=O)c2ccccc2)[C@@H](C)CN([C@@H](C)CO)C3=O)cc1 | n | n | n | n | n | n
C[C@H](CO)N1C[C@H](C)[C@@H](CN(C)Cc2ccncc2)OCCCC[C@H](C)Oc2ccc(NC(=O)Nc3ccc(C(F)(F)F)cc3)cc2C1=O | n | n | n | n | n | n
COc1cccc(S(=O)(=O)N[C@H]2CC[C@H](CCn3cc(-c4ccc(F)cc4)nn3)O[C@@H]2CO)c1 | n | n | n | n | n | n
COc1ccc(NC(=O)N(C)C[C@@H]2OCCCC[C@H](C)Oc3ccc(NS(=O)(=O)c4ccc(F)cc4)cc3C(=O)N([C@@H](C)CO)C[C@@H]2C)cc1 | n | n | n | n | n | n
COc1ccc(S(=O)(=O)Nc2ccc3c(c2)C(=O)N([C@H](C)CO)C[C@@H](C)[C@H](CN(C)S(=O)(=O)c2ccccc2)OCCCC[C@@H](C)O3)cc1 | 19.3 | n | n | n | n | n
C[C@@H]1CN([C@H](C)CO)C(=O)c2cc(NC(=O)c3ccncc3)ccc2O[C@@H](C)CCCCO[C@H]1CN(C)Cc1ccc(C(F)(F)F)cc1 | n | 82.5 | x | n | u | n
COc1ccc2c3c([nH]c2c1)[C@H](CO)N(C(=O)Nc1ccccc1F)CC31CN(C(C)=O)C1 | n | x | n | n | n | n
COc1ccc(OC)c(-c2csc(NC(=O)C3c4ccccc4Oc4ccccc43)n2)c1 | x | n | x | n | x | x
Cc1cc2c(NC(=O)Nc3ccc(C(C)(C)C)cc3)cccc2nn1 | n | n | x | n | n | -32.5
CCN(Cc1ccccc1)C(=O)CSc1nc(C)cc(=O)[nH]1 | 22 | n | n | n | n | n
SMILES | SIRT5 block | PAX8 reporter | PGC1a acetyl inh | LGR2 inh | EWS-Fli block | Ecoli rRNA inh
C[C@@H]1CCCCO[C@H](CN(C)C)[C@H](C)CN([C@@H](C)CO)C(=O)c2cc(NS(=O)(=O)c3ccc(Cl)cc3)ccc2O1 | x | 97 | n | n | n | n
C[C@@H]1CN([C@H](C)CO)C(=O)c2cc(NS(=O)(=O)c3cccs3)ccc2O[C@@H]1CN(C)Cc1ccc(Cl)c(Cl)c1 | n | n | n | n | n | n
CCCCCCNC(=O)O[C@H]1Cn2c(=O)ccc(=O)n2[C@@H]2CN(S(=O)(=O)c3ccc(C)cc3)C[C@]12O | n | 77 | n | n | 71 | -26
Cc1cc(Cl)ccc1NNC(=O)CCc1ccccc1 | n | n | n | n | n | -29
Cc1ccccc1NC(=O)C1=CC=CN2CCS(=O)(=O)N=C12 | n | n | n | n | n | x
CN1[C@H](C(=O)N2CCc3ccccc3C2)[C@@H](CO)[C@@H]2Cn3c(ccc(-c4cccnc4)c3=O)[C@@H]21 | n | n | x | n | n | n
Cn1cc([N+](=O)[O-])c(C(=O)Nc2cc(Oc3ccccc3)cc([N+](=O)[O-])c2)n1 | n | x | x | n | 53.9 | n
CC1(C)CC(=O)C(N=Nc2ccc(Cl)cc2)=C(O)C1 | x | n | x | n | x | x
O=C1c2ccccc2C(=O)N1Nc1ccccc1 | x | x | n | n | x | x
O=C(COc1ccc2c(c1)OCO2)Nc1ccc(Cl)cn1 | 25.7 | n | n | n | n | n
CCOc1ccc(N2C(=O)C(=O)/C(=C(/O)c3ccccc3)C2c2ccccc2[N+](=O)[O-])cc1 (stereo not given) | n | n | x | n | n | -17
CC1C=NC(S(=O)(=O)N2CC[C@@H]3[C@H](CO)N(C)c4ccc(C#Cc5ccccc5)cc4[C@@H]32)=N1 (stereo not given in full) | x | x | x | x | x | n
CC12CCC(=O)N1C(C(=O)Nc1nc(-c3ccc(F)c(F)c3)cs1)CS2 (stereo not given) | 15 | n | n | n | n | n
CCC(C)(C)C1CCC(=NNS(=O)(=O)c2ccc(C)c([N+](=O)[O-])c2)CC1 (stereo not given) | 18.0 | n | x | n | n | n
O=C(CCCN1C(=O)/C(=C/c2cccc(Br)c2)SC1=S)Nc1cccnc1 | n | 94.1 | n | n | n | n
COc1ccc2c3c([nH]c2c1)[C@@H](CO)N(C)CC31CN(S(=O)(=O)c2ccc(C)cc2)C1 | x | x | n | n | n | n
COCCNC(=O)C[C@H]1C[C@H]2c3cc(NC(=O)CC4CC4)ccc3O[C@H]2[C@@H](CO)O1 | n | n | n | n | n | n
C[C@@H]1CCCCO[C@H](CN(C)C(=O)Nc2ccc(C(F)(F)F)cc2)[C@@H](C)CN([C@@H](C)CO)C(=O)c2cc(NS(=O)(=O)c3ccc(Cl)cc3)ccc2O1 | n | 92.3 | n | n | n | n
C[C@@H]1CCCCO[C@@H](CN(C)C(=O)Cc2ccccc2)[C@@H](C)CN([C@@H](C)CO)C(=O)c2cc(NS(=O)(=O)c3cccs3)ccc2O1 | n | n | n | n | n | n
O=C(Nc1ccc([N+](=O)[O-])cc1)Nc1ccc(OC(F)F)c(Cl)c1 | x | 83.2 | x | n | x | x
Cc1noc(C)c1S(=O)(=O)N(C)C[C@H]1Oc2ccc(NC(=O)CCN3CCOCC3)cc2CC(=O)N([C@@H](C)CO)C[C@H]1C | n | n | n | n | n | n
